Assay results: PubChem BioAssay AID1159580 (chemical genetic matrix, 2015)
Out of some 5,500 compounds screened, about 2,000 (36%) were called active. Roughly 18% stayed inconclusive and do not appear here. No stated cut-off is given here; in the data, active means normalized growth mostly below about 0.91 (no sharp cut-off); inconclusive means no clear call, values can overlap the other calls; inactive means mostly above about 0.92. The list shows a part of the results.

Test: chemical genetic growth profiling, strain panel (AID 1159580);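 further: tested at 20 µM; growth read once vehicle control cultures reached saturation at 30 °C; 1 = growth at the plate median or of vehicle wells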
Details: S. cerevisiae deletion strains, growth OD
[1] = locus YAL040C, strain CLN3, stronger effect = lower value
[2] = locus YCL061C, strain MRC1 (second series), stronger effect = lower value
[3] = locus YDR150W, strain NUM1, stronger effect = lower value
[4] = locus YDR363W, strain ESC2, stronger effect = lower value
[5] = locus YER002W, strain NOP16, stronger effect = lower value
[6] = locus YMR307W, strain GAS1, stronger effect = lower value
[7] = locus YNL175C, strain NOP13, stronger effect = lower value
[8] = locus YNL197C, strain WHI3, stronger effect = lower value
[9] = locus YNL224C, strain SQS1, stronger effect = lower value
[10] = locus YOR083W, strain WHI5 (second series), stronger effect = lower value
[11] = locus YPL055C, strain LGE1, stronger effect = lower value

Measured: normalized growth

N[C@H](CO)C(=O)O
inactive: locus YAL013W, strain DEP1, stronger effect = lower value 1.03 | [1] 1.01 | [2] 1 | [3] 1 | [4] 1.03 | [5] 0.986 | locus YJR075W, strain HOC1, stronger effect = lower value 1.01 | [6] 1 | locus YNL128W, strain TEP1, stronger effect = lower value 0.999 | [7] 0.995 | [8] 0.999 | [9] 0.997 | locus YNL322C, strain KRE1, stronger effect = lower value 1 | [10] 0.996 | [11] 1.02

COC(=O)[C@@H](N)Cc1ccc(O)c(O)c1
inactive: [1] 1.03 | [2] 0.971 | [3] 0.958 | [4] 1 | [5] 1 | [6] 0.995 | [7] 1 | [8] 0.984 | [9] 1 | [10] 0.993 | [11] 0.971 | locus YPL241C, strain CIN2, stronger effect = lower value 1.01
